IDE exosite inh – displaces the probe from the exo-site of human IDE; P14735; purified IDE, FL-6b probe fluorescence polarization; hits give low values; z-score at 20 µM; 6.3% of 17,000 active; AID 1259349;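 active = z-score of -3 or lower, meaning strong loss of probe binding signal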;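 also: His-tagged human IDE residues 42-1019 made in E. coli with 30 nM FL-6b probe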
Target sequence (P14735 42-1019 limits assumed): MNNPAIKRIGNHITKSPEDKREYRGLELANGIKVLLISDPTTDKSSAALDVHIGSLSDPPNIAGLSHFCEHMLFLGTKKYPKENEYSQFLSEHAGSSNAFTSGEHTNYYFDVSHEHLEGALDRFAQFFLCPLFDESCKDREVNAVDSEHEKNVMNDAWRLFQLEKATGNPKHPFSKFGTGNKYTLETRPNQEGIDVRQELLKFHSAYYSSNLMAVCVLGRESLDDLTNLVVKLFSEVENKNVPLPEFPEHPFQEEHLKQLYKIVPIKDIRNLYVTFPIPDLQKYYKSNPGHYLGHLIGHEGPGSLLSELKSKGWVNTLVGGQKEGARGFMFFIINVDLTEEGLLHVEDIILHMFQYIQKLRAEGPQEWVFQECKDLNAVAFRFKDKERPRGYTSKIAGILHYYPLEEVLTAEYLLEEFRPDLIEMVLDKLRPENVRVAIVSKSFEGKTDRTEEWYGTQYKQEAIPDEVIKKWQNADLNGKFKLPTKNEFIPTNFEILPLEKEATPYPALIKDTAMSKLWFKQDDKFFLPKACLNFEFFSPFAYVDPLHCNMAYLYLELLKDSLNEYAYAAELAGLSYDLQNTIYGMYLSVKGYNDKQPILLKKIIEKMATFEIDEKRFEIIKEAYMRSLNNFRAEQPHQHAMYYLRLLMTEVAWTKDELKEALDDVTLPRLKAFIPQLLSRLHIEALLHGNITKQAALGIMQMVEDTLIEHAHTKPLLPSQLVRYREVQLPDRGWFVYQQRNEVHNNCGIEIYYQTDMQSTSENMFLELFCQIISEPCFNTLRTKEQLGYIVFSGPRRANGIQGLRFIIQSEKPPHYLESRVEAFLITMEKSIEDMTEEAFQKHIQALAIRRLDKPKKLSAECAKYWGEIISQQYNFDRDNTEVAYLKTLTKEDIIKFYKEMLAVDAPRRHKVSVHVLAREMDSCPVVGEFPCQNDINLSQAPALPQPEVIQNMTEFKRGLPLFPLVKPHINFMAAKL
* = called active by the depositor; ! = not active in a repeat. This excerpt belongs to a sample that is enriched for hits.

SMILES	IDE exosite inh
CN(C)CC(=O)N1[C@H](CO)[C@H](c2ccc(-c3ccccc3F)cc2)[C@@H]1C#N	0.68
O=C(C[C@H]1CC[C@H]2NC[C@H](O)COC[C@@H]2O1)Nc1nccs1	0.68
CCS(=O)(=O)N1CC(=O)N2[C@H](CO)[C@@H](c3ccc(-c4cccc(F)c4)cc3)[C@H]2C1	0.17
O=C(c1ccncc1)N1CC2(C1)[C@@H](c1ccccc1)[C@@H](CO)N2CC1CC1	-0.48
COCC(=O)N1CCC2(CC1)CN(Cc1ccccc1Cl)[C@H](CO)c1[nH]c3cc(OC)ccc3c12	-1.8
Cc1ccc(S(=O)(=O)N2C[C@H](O)COC[C@@H]3O[C@H](CC(=O)NCc4ccc5c(c4)OCO5)CC[C@H]32)cc1	-0.44
Cc1ccc(-c2ccc([C@H]3[C@H](CO)N4C(=O)CN(C(=O)NC(C)C)C[C@@H]34)cc2)cc1	-0.41
CCCNC(=O)N1[C@H](CO)[C@H](c2ccc(-c3cccc(OC)c3)cc2)[C@@H]1C#N	-1.2
Cc1cccc(-c2ccc(C3[C@@H]4CN(C(=O)C5CCOCC5)C[C@H]3N4)cc2)c1 (stereo not given in full)	-5.1*
Cc1ccccc1-c1ccc([C@H]2[C@@H](CO)N3CCCCN(C(=O)Nc4ccccc4)C[C@H]23)cc1	-8.8*
O=C(Nc1cccc(F)c1)N1CC(=O)N2[C@H](C1)[C@@H](c1ccc(C#CC3CC3)cc1)[C@@H]2CO	3.8
COCC(=O)N1CCC2(CC1)CN(Cc1cc(F)ccc1F)[C@@H](CO)c1c2c2ccc(OC)cc2n1C	-0.72
COc1ccccc1-c1ccc([C@@H]2[C@@H](CO)N3CCCCN(C(=O)c4cccnc4)C[C@H]23)cc1	0.079
Cc1ccccc1-c1ccc([C@@H]2[C@@H](CO)N3C(=O)CN(C(=O)c4cccnc4)C[C@@H]23)cc1	-13*
C/C=C/c1ccc([C@H]2[C@@H](CO)N(S(C)(=O)=O)[C@H]2CN(CCC)C(C)=O)cc1	-0.44
O=C(Nc1ccccc1)N1CCCCN2[C@H](CO)[C@@H](c3ccc(C#Cc4ccccc4)cc3)[C@H]2C1	3.2
O=C(NC1CCCC1)N1CCCCN2[C@@H](CO)[C@@H](c3ccc(-c4ccccc4)cc3)[C@@H]2C1	-7*
COCCN(C[C@H]1N[C@H](CO)[C@@H]1c1ccccc1)C(=O)NC1CCCC1	-0.19
O=C(Cc1ccccn1)N1CC2(C1)[C@H](c1ccccc1)[C@@H](CO)N2C(=O)c1ccncc1	-3.7*
O=C(c1cnccn1)N1CC(=O)N2[C@H](CO)[C@H](c3ccc(C#CC4CC4)cc3)[C@@H]2C1	-0.99
CCC(=O)N1CCCCN2[C@@H](CO)[C@H](c3ccc(-c4cccc(C#N)c4)cc3)[C@@H]2C1	0.21
O=C(C[C@H]1CC[C@H]2[C@@H](COC[C@@H](O)CN2S(=O)(=O)c2ccccc2F)O1)N1CCC(Cc2ccccc2)CC1	-1.8
O=C(C[C@H]1C[C@H]2c3cc(NC(=O)CC4CC4)ccc3O[C@H]2[C@H](CO)O1)NCC1CC1	1.4
CO[C@H]1CN(C)C(=O)c2ccc(NC(=O)Nc3ccccc3Cl)cc2OC[C@H](C)NC[C@H]1C	0.24
O=C(c1ccccn1)N1CC(=O)N2[C@H](C1)[C@H](c1ccc(C#Cc3ccccc3)cc1)[C@@H]2CO	-6.4*
SMILES	IDE exosite inh
COc1ccc(-c2ccc([C@@H]3[C@@H](C#N)N(C(=O)NC(C)C)[C@H]3CO)cc2)cc1	0.76
CN(C)C(=O)c1ccc(-c2ccc([C@H]3[C@H]4CN(C(=O)C5CCCC5)CC(=O)N4[C@H]3CO)cc2)cc1	1.9
O=C(NC[C@H]1[C@H](c2ccccc2)[C@H](CO)N1CC1CCCC1)C1CC1	3.3
O=C(NC1CCCCC1)N1CC(=O)N2[C@@H](CO)[C@H](c3ccc(-c4ccncc4)cc3)[C@@H]2C1	-0.0019
COCC(=O)N1CC(=O)N2[C@H](CO)[C@H](c3ccc(Br)cc3)[C@H]2C1	1.4
O=C(c1ccncc1)N1CCCCN2[C@H](CO)[C@H](c3ccc(-c4ccccc4)cc3)[C@@H]2C1	2.5
Cc1cccc(-c2ccc([C@H]3[C@@H](CO)N4CCCCN(Cc5ccncc5)C[C@H]34)cc2)c1	-5.9*
COc1ccccc1-c1ccc([C@H]2[C@H](C#N)N[C@@H]2CO)cc1	-12*
O=C(c1ccccc1F)N1CC(=O)N2[C@H](C1)[C@@H](c1ccc(-c3cccnc3)cc1)[C@@H]2CO	-3.1*
CCCC#Cc1ccc([C@H]2[C@H]3CN(C(=O)CN4CCOCC4)CC(=O)N3[C@H]2CO)cc1	4.6
C/C=C/c1ccc([C@H]2[C@@H](CO)N(CC3CCCC3)[C@H]2CNC(=O)NC(C)C)cc1	1.1
O=C(Nc1ccccc1F)N1CC(=O)N2[C@H](C1)[C@@H](c1ccc(-c3ccc(F)cc3)cc1)[C@@H]2CO	-1.3
COc1ccccc1NC(=O)N1CC(=O)N2[C@H](C1)[C@H](c1ccc(-c3ccc(C)cc3)cc1)[C@@H]2CO	0.68
CN1C(=O)c2cc(NC(=O)Nc3ccccc3Cl)ccc2OC[C@H]2O[C@@H](CC(=O)NCCCN3CCOCC3)CC[C@@H]21	-6.1*
N#C[C@H]1[C@H](c2ccccc2)[C@H](CO)N1S(=O)(=O)c1ccc(F)cc1	2.4
C/C=C/c1ccc(C2[C@@H]3CN(C(=O)CN4CCOCC4)C[C@H]2N3)cc1 (stereo not given in full)	1.1
O=C(Nc1ccccc1F)N1CCCCN2[C@H](CO)[C@H](c3ccc(/C=C/c4ccccc4)cc3)[C@@H]2C1	-3.9*
O=C(NC1CCCC1)N1CC(=O)N2[C@H](CO)[C@H](c3ccc(-c4cccnc4)cc3)[C@H]2C1	-3
O=C(c1ccccc1F)N1C[C@H]2[C@@H](c3ccccc31)[C@@H](CO)N2C(=O)Nc1ccccc1	-0.74
C[C@@H]1CN([C@@H](C)CO)C(=O)c2cc(NC(=O)Nc3cccc4ccccc34)ccc2O[C@@H](C)CCCCO[C@@H]1CN(C)Cc1ccc(C(F)(F)F)cc1	0.99
CN(C)C(=O)c1cccc(-c2ccc([C@H]3[C@H]4CN(C(=O)C5CCC5)CC(=O)N4[C@H]3CO)cc2)c1	0.17
O=C(NC1CCCC1)N1CC(=O)N2[C@H](CO)[C@H](c3ccc(-c4ccncc4)cc3)[C@@H]2C1	0.54
NCC[C@H]1CC[C@H](NC(=O)NC2CCCCC2)[C@H](CO)O1	-1.5
CNC[C@H]1OCCCC[C@H](C)Oc2ccc(NS(=O)(=O)c3ccc(F)cc3)cc2C(=O)N([C@@H](C)CO)C[C@@H]1C	2.8
O=C1CN(S(=O)(=O)Cc2ccccc2)C[C@H]2[C@H](c3ccc(C#Cc4cccc(F)c4)cc3)[C@H](CO)N12	0.85
O=C(C1CCC1)N1CC(=O)N2[C@@H](CO)[C@@H](c3ccc(-c4cccnc4)cc3)[C@@H]2C1	-0.57
COCC#Cc1ccc([C@@H]2[C@H](CO)N3C(=O)CN(C(=O)CN4CCOCC4)C[C@@H]23)cc1	0.78
OC[C@H]1[C@H](c2ccc(C#CC3(O)CCCC3)cc2)[C@H]2CN(Cc3ccncc3)CCCCN21	2
C/C=C/c1ccc(C2[C@@H]3CN(C(=O)Cc4ccccc4)C[C@H]2N3)cc1 (stereo not given in full)	2.2
COc1ccc(S(=O)(=O)Nc2ccc3c(c2)CC(=O)N([C@H](C)CO)C[C@@H](C)[C@H](CN(C)C(=O)Nc2c(C)noc2C)O3)cc1	0.89

From PubChem
